Measured values reported in the supplement of paper PMC6607015.
Where a name gives a salt, the structure may show the parent alone.

Each compound was assayed on A431 (assay: whole-cell filipin (free cholesterol) integrated intensity, Z-score; higher = more cholesterol staining). Details: compound concentration in added solution (µM; 5 µl added to 20 µl cells): 10; 18 h.
How it was run: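 Each value is a Z-score normalised in AcuityXpress from per-cell integrated LBPA or filipin intensity, taken over the whole cell or within LBPA endosomes. Duplicate 384-well imaging plates held 5 µl of 10 µM compound solution, onto which 3,500 HeLa MZ or A431 cells in 20 µl were seeded per well. After 18 h the cells were fixed in 4% PFA, stained with 6C4 anti-LBPA antibody, filipin, propidium iodide and CellTracker green, imaged four times per well at 20× and segmented in MetaXpress.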

First: CCOc1cc(CC(=O)N[C@@H](CC(C)C)c2ccccc2N2CCCCC2)ccc1C(=O)O [Repaglinide]
Second: Cc1nc2ccccn2c(=O)c1CCN1CCC(C(=O)c2ccc(F)cc2)CC1 [Pirenperone]
The “whole-cell filipin (z-score)” value of the first is lower: 0.149 for the first, 1.36 for the second.

Compared with `Cc1cn[nH]c1` [Fomepizole], `CNCC[C@@H](Oc1ccccc1C)c1ccccc1` [Tomoxetine hydrochloride] is higher in “whole-cell filipin (z-score)” value: -0.686 for the first, 0.0322 for the second.

Compared with `O=C(Nc1cccc2c(=O)cc(-c3nnn[nH]3)oc12)c1ccc(OCCCCc2ccccc2)cc1` [Pranlukast], `CCCCC1C(=O)N(c2ccccc2)N(c2ccccc2)C1=O` [Phenylbutazone] is higher in “whole-cell filipin (z-score)” value: -0.413 for the first, -0.047 for the second.

Compared with `N#CC(c1ccc(Cl)cc1)c1c(Cl)cc(-n2ncc(=O)[nH]c2=O)cc1Cl` (centres undefined) [Diclazuril], `NS(=O)(=O)c1cc(C2(O)NC(=O)c3ccccc32)ccc1Cl` (centres undefined) [Chlorthalidone] is lower in “whole-cell filipin (z-score)” value: 0.197 for the first, -0.587 for the second.

Compared with `CCN1CCCC1CNC(=O)c1cc(S(=O)(=O)CC)c(N)cc1OC` (centres undefined) [Amisulpride], `NS(=O)(=O)c1cc(C(=O)O)c(NCc2ccco2)cc1Cl` [Furosemide] is lower in “whole-cell filipin (z-score)” value: -0.77 for the first, -0.993 for the second.

Going from `CNC(C)CCC=C(C)C` (centres undefined) [Isometheptene mucate] to `CC(=O)Oc1cc(C(C)C)c(OCCN(C)C)cc1C` [Moxisylyte hydrochoride], the “whole-cell filipin (z-score)” value falls from 0.117 to -0.91.

Going from `CN1CCC[C@@H]1CCO[C@](C)(c1ccccc1)c1ccc(Cl)cc1` [Clemastine fumarate] to `CC(=O)NS(=O)(=O)c1ccc(N)cc1` [Sulfacetamide sodic hydrate], the “whole-cell filipin (z-score)” value falls from 0.619 to -0.701.
